Screens as filed in PubChem BioAssay.
DRD3 agonist = qHTS of D3 Dopamine Receptor Agonist: qHTS; max activation, %; D3R DiscoveRx beta-arrestin cells, luminescence, 90 min; D(3) dopamine receptor (Homo sapiens), P35462; 410,000 tested, 0.58% active; AID 652048, 2013; in the data active = max activation above about 30%
Target sequence (P35462 whole entry, looked up): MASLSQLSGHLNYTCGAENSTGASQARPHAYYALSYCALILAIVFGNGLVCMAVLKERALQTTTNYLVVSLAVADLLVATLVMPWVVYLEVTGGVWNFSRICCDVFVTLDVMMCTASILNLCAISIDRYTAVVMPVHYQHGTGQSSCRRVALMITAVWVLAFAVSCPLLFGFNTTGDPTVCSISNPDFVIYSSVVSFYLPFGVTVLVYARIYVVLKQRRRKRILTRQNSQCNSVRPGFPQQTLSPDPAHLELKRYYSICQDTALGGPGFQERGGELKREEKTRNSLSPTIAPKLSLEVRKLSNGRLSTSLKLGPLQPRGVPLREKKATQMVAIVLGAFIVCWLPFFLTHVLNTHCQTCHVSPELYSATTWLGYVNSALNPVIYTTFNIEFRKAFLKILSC
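Cells at 1500/well, incubated overnight, then treated with pinned compounds (dopamine as control) for 90 min at 37 degrees C. DiscoveRx reagent added for 30 - 60 minutes at room temperature; luminescence read.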
D3 antag = qHTS of D3 Dopamine Receptor Antagonist: qHTS; D(3) dopamine receptor (Homo sapiens), P35462; D3R cells, DiscoveRx beta-arrestin luminescence, antagonist mode; hits give low values; max response, negative = inhibition, %; 360,000 tested, 2.5% active; AID 652054, 2013; in the data active = max response below about -50%; inconclusive = no clear call, values can overlap the other calls
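Cells plated overnight at 1500 cells/well, then exposed to library compounds with dopamine controls for 90 minutes at 37 degrees C. DiscoveRx reagent added for 30–60 minutes at room temperature; luminescence read, quantitative HTS format.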
RGS4 inh = Inhibitors of Regulator of G Protein Signaling (RGS) 4: qHTS | Regulator of G-protein signaling 4 (Homo sapiens), P49798 | Transcreener GDP fluorescence polarization, RGS4-accelerated GTP hydrolysis | Potency, µM (series often up to 114 µM), hits mostly inhibitors | 390,000 tested, 0.039% active; active = well fitted inhibition curve with a large enough effect; inconclusive = small, poorly fitted or top-dose-only effect; inactive = no such curve, though single readings can be large or run the other way; note: nearly all actives have a fitted effect of over 75% in size
Target sequence (P49798 whole entry, looked up): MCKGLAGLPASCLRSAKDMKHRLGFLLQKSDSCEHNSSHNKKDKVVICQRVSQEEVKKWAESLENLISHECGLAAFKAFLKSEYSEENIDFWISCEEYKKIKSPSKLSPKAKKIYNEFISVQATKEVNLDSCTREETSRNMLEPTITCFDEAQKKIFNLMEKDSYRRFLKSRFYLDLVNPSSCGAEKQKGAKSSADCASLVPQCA
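MLSMR compounds (23 nl, pin-transferred) preincubated 10 min at room temperature with a 500nM (2x) first reagent, then RGS4 at 900nM (2x) plus Transcreener GDP mix added; fluorescence polarization (620/688 nm) read before and after 90 min at 30 °C.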
uPA surface inh = qHTS for Inhibitors of Cell Surface uPA Generation; cell surface uPA generation assay, qHTS; Potency, µM (series often up to 38.3 µM), actives largely listed as inhibitors; 330,000 tested, 0.31% active; AID 540303, 2011; active = well fitted inhibition curve with a large enough effect; inconclusive = small, poorly fitted or top-dose-only effect; inactive = no such curve, though single readings can be large or run the other way; tested in mouse RAW 264.7 cells; note: nearly all actives have a fitted effect of over 55% in size
Each line names hits and unclear results; the compound was inactive in the other large screens. An excerpt weighted towards active compounds, which were near 3.1% of everything screened.

CCCCn1c(=O)n(-c2cc(OC)ccc2OC)c(=O)c2c3c(sc21)CN(C(C)=O)CC3	none (no result: D3 antag, uPA surface inh)
O=C(NCCc1c[nH]c2ccccc12)C(=O)NCC(c1ccco1)N1CCN(c2ccc(F)cc2)CC1 (configuration not stated)	none
O=c1[nH][nH]c(C(F)(F)F)c1C=Nc1ccccc1	D3 antag -54
COC(=O)c1ccc(NC(=O)CSc2ncc3c(n2)-c2cc(Cl)ccc2N(Cc2ccccc2)S3(=O)=O)cc1	none (no result: D3 antag, uPA surface inh)
COc1cc(SC)ccc1C(=O)N1CCn2c3c(c4cc(C)ccc42)CCCC31 (configuration not stated)	none (no result: D3 antag, uPA surface inh)
Cc1nnsc1S(=O)c1ccc(Cl)cc1 (configuration not stated)	uPA surface inh inconclusive
NC(=O)C[n+]1cccc(C(=O)Nc2ccccc2)c1	D3 antag -67
COCCCNC(=O)CCC(=O)N1Cc2cccc(OC)c2Oc2ncccc21	none (no result: D3 antag, uPA surface inh)
COc1ccc2c(c1)c(C(=O)N/N=C/c1ccc(Br)cc1)c(C)n2C	uPA surface inh 11µM
O=[N+]([O-])c1cc(/C=N/n2c(-c3cccnc3)n[nH]c2=S)ccc1Cl	RGS4 inh inconclusive
COc1ccc(S(=O)(=O)N2CCOCC2)cc1NC(=O)COc1ccc(C)cc1	none
Cc1[nH]c2ccc(C(=O)NCCN3CCCCCC3)cc2c1C	D3 antag -69.5
CC1(c2nnc(Cc3ccccc3)o2)CC(c2ccccc2[N+](=O)[O-])=NO1 (configuration not stated)	RGS4 inh inconclusive
Cc1sc2nc(CSc3ccccc3)nc(N3CCN(C)CC3)c2c1C	D3 antag -93
Cc1ccc(-n2ncc(C#N)c2/N=C/N2CCN(C)CC2)cc1	D3 antag -76
Nc1nonc1-n1nnc(C(=O)N/N=C/c2c(Cl)cccc2Cl)c1CSC1=NCCS1	D3 antag -52.8
O=C(CCCc1ccccc1)N1CCN(C2CCCCC2)CC1	D3 antag -84
CCc1nnc(NS(=O)(=O)c2ccc(NC(=O)/C=C/C(=O)O)cc2)s1	D3 antag -62
O=C(CN1CCCC1)N1c2ccccc2Sc2ccc(C(F)(F)F)cc21	none
CCC(=O)OCC(=O)[C@@]1(OC(=O)CC)[C@H](C)C[C@H]2[C@@H]3CCC4=CC(=O)C=C[C@]4(C)[C@@]3(F)[C@@H](O)C[C@@]21C	none (no result: D3 antag, RGS4 inh, uPA surface inh)
CCCn1c(=S)[nH]c2cc(C(=O)N3CCN(c4ccccc4)CC3)ccc2c1=O	none (no result: RGS4 inh, uPA surface inh)
C=C1CCN(C(Cc2ccccc2)C(=O)NCc2ccc(Cl)c(Cl)c2)S(=O)(=O)c2ccccc21 (configuration not stated)	none (no result: DRD3 agonist, D3 antag, uPA surface inh)
CCOC(=O)c1ccc(CN(Cc2ccccc2C)S(=O)(=O)c2ccc(C(C)(C)C)cc2)cc1	none (no result: D3 antag, uPA surface inh)
Cn1nnc(NC(=S)NC(=O)Cc2ccccc2)n1	D3 antag -63.8
Nc1nonc1-n1nnc(C(=O)N/N=C/c2ccccc2Cl)c1CSc1ccccc1	none
O=C(O)[C@@H](O)[C@H](O)[C@H](O)[C@@H](O)C(=O)O (tested in a mixture with another compound)	none (no result: D3 antag, RGS4 inh, uPA surface inh)
COC(=O)CSc1ncnc2c1sc1nc(N3CCOCC3)c3c(c12)CCCC3	none
CCOc1ccccc1-c1nc(-c2ccc(NC(=O)c3ccc(Br)o3)cc2)no1	DRD3 agonist 57
Cc1nn(C)c(=S)n1-c1ccc(Cl)cc1	D3 antag -52
Cc1ccc(/C=C/C(=O)c2cc(Br)ccc2OC(=O)c2ccco2)cc1	none
Cc1ccc2nc3c(c(N)c2c1)CCN3C	D3 antag inconclusive
CC(C)(C)c1ccc(OCC(O)CN2CCCC2)cc1 (configuration not stated)	none
CC(=O)N1CCc2c(sc3c2c(=O)n(Cc2ccccc2)c(=O)n3Cc2ccccc2Cl)C1	none (no result: D3 antag, uPA surface inh)
CC(C)(CO)NCc1cccc(OCc2ccc(Cl)cc2)c1	none
O=C1C2CCCCN2C(=O)N1CCN1CCN(c2cccc(Cl)c2)CC1 (configuration not stated)	none
Cc1ccc2nc(-c3cccc(SC4CCCCC4)c3)c(NC3CCCCC3)n2c1	none
Cc1ccc(OCCCCN2CCCCC2)c(C)c1	none
Cc1ccc(Cn2c(C(=O)O)c(CNC3CCCCCC3)c3ccc(C)cc32)cc1	none (no result: D3 antag, uPA surface inh)
COc1ccc2c(CNCCc3ccccc3)c(C(=O)O)n(Cc3cccc(F)c3)c2c1	none (no result: D3 antag, uPA surface inh)
CC(=NCc1ccco1)c1c(C)[nH]n(-c2nc3ccccc3s2)c1=O	uPA surface inh inconclusive
COc1ccccc1C(O)c1ncc(-c2cccc3ccccc23)[nH]1 (configuration not stated)	D3 antag -57 (no result: RGS4 inh, uPA surface inh)
CN1CCN(C(c2ccc(Br)cc2)c2cc(Cl)c3cccnc3c2O)CC1 (configuration not stated)	D3 antag -76, RGS4 inh inconclusive
Cc1cc(N)c2cc(NC(=O)/C=C/c3ccccc3Cl)ccc2n1	D3 antag -83.3, RGS4 inh inconclusive, uPA surface inh inconclusive
c1ccc(-c2ccc(-c3nc(-c4ccncc4)no3)cc2)cc1	DRD3 agonist 45.1
COc1ccccc1CNS(=O)(=O)c1ccc2c(c1)CC(C)N2C(C)=O (configuration not stated)	none (no result: D3 antag, uPA surface inh)
CCNCCC(=O)N1c2ccccc2Sc2ccc(C(F)(F)F)cc21	D3 antag -70
Cc1cc(C)n(CC(=O)N/N=C/c2cc([N+](=O)[O-])ccc2O)n1	D3 antag -56.3
O=[N+]([O-])c1cc(CN2CCN(c3cccc(C(F)(F)F)c3)CC2)c2cccnc2c1O	D3 antag -106
Cc1cccc(S(=O)(=O)N2CCN(c3nc(-c4cccs4)nc4ccccc34)CC2)c1	none (no result: DRD3 agonist, D3 antag, uPA surface inh)
CC(C)=CCC1C(=O)N(c2ccccc2)N(c2ccccc2)C1=O	none (no result: D3 antag, RGS4 inh, uPA surface inh)
COc1ccc(OC)c(NC(=O)CSc2nnnn2C2CCCC2)c1	DRD3 agonist 36
COc1ccc(C(=O)NCC2(N3CCN(C)CC3)CCCCC2)cc1	none (no result: D3 antag, uPA surface inh)
O=[N+]([O-])c1cccc(/C=N/N2CCN(Cc3ccccc3)CC2)c1	none
Cc1nnc(SCC(=O)N2CCCCCC2)n(N)c1=O	none
O=c1c2ccccc2ncn1CCCSc1ccc(Cl)cc1	none
Cc1onc(-c2c(Cl)cccc2Cl)c1C(=O)NCC1CCCO1 (configuration not stated)	D3 antag -105
Oc1ccc(CN2CCc3ccccc3C2)c2cccnc12	D3 antag -114, RGS4 inh inconclusive
O=c1[nH]c2ccc(NCc3ccc(-c4ccccc4F)o3)cc2[nH]1	none (no result: D3 antag, uPA surface inh)
CCn1c(C(=O)NCc2ccccc2C)cc2oc3ccccc3c21	DRD3 agonist 49 (no result: D3 antag, uPA surface inh)
OC(CNCc1ccccc1)COc1ccccc1 (configuration not stated)	none
CCN(CC)C(=O)C1=CC(c2ccc3c(c2)OCO3)=NS(=O)(=O)N1C	none (no result: D3 antag, uPA surface inh)
CCOC(=O)C1CCN(Cc2ccc(OCc3ccccc3)cc2)CC1	none
CCn1cc2nc(SCc3cc(C)ccc3C)n(Cc3ccc(C)cc3)c(=O)c2n1	none (no result: D3 antag, uPA surface inh)
CC1CCN(CCC(=O)Nc2ccc(Br)cc2)CC1	D3 antag -76
